Bioassay records from PubChem BioAssay.
SW480 rereplic: inducers of DNA re-replication in SW480 colon cancer cells | hit rate 1.8% among 340,000 | SW480 DNA re-replication, Hoechst DNA content imaging, 48 h | Potency, µM (top dose mostly 46.1 µM), for inactives: at the highest dose re-replication activation, usual class: activators | AID 624297; further: potency means the concentration at half of the fitted maximal effect; % of control where 0% means no effect; nearly all actives have a fitted effect of over 55% in size
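250 cells/well; 23 nL cpd via pin tool; 48 hr, 37 C, 5% CO2; Hoechst 40 min; imager read of total nuclear intensity, ex 405/em 500-530 nm.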
VP16 counter: counter-screen for ROR gamma inhibitors: Gal4-VP16 reporter; Drosophila S2 Gal4-VP16 UAS-luciferase, luminescence, 20 h; Potency, µM (series often up to 53.6 µM), for inactives: top-dose activity, negative = inhibition, hits mostly inhibitors; hit rate 3.5% among 310,000; AID 2546;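 further: Gal4-VP16 expression switched on by copper sulfate through the metallothionein promoter; potency means the concentration at half of the fitted maximal effect; on the % scale 0 is the no-effect control and ±100 the full control effect; nearly all actives have a fitted effect of over 50% in size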
RORg inh: ROR gamma (mouse) transcription inhibition. Potency, µM (top dose mostly 53.6 µM), inactives show at the highest dose activity change, negative = inhibition, hits mostly inhibitors. P51450. hit rate 5.4% among 310,000. AID 2551. Drosophila S2 Gal4-RORgamma UAS-luciferase reporter, 20 h; further: potency means the concentration at half of the fitted maximal effect; on the % scale 0 is the no-effect control and ±100 the full control effect; nearly all actives have a fitted effect of over 60% in size
Target sequence (P51450 whole entry, looked up, the tested form may be a part): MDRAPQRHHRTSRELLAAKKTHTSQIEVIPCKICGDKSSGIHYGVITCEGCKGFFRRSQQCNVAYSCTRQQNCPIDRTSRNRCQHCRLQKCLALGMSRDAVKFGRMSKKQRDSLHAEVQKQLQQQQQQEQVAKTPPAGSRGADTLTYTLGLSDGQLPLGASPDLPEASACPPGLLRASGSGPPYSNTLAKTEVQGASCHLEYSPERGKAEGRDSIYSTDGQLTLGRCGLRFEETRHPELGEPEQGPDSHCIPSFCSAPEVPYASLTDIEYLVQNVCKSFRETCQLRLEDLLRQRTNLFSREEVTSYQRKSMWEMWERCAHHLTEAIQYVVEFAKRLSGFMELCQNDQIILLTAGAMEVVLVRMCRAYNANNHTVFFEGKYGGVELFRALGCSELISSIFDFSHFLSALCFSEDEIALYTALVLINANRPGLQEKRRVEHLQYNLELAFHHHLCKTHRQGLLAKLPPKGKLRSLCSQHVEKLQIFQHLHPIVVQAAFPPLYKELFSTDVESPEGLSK
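ROR gamma transcriptional activity was tracked as Gal4-UAS luciferase output in stably transfected Drosophila Schneider cells, with compound added 1 hr before 700 uM copper sulfate induction and a 20 hr ambient-temperature incubation.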
IL-1B inflam inh: inflammasome signaling inhibition, IL-1 beta readout. THP-1 LPS/ATP IL-1B secretion, AlphaLISA, 16 h; hits give low values. activity change, % at 57.5 µM. hit rate 4.7% among 360,000. AID 743279; in the data active means activity change below about -50%; inconclusive means mostly about -30% to -49%; further: on the % scale 0 is the no-effect control and ±100 the full control effect
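THP-1 cells pretreated 1 hr with compounds (up to 57.5 uM final), then stimulated with LPS (250 ng/mL final) plus ATP (1.25 mM final); secreted IL-1B measured by AlphaLISA after 16 hr, decreased signal indicating inhibition.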
MCF10A rerep: inducers of DNA re-replication in MCF 10A breast cells; MCF 10A DNA re-replication, Hoechst nuclear intensity, 48 h; Potency, µM (titrated, usually from 46.1 µM), without a hit: at the highest dose activity, positive = re-replication, most hits filed as activators; hit rate 2.9% among 350,000; further: potency means the concentration at half of the fitted maximal effect; % of control where 0% means no effect; nearly all actives have a fitted effect of over 50% in size
The depositor's hits bear a star; u = inconclusive; x = no result given; [ ] = dose if it differs, or a comment. In the library only some 11% were active in any assay of this set; here they are far more common. Unless noted, the call rests on the fitted dose curve; in most records, active means well fitted curve in the direction sought with a large enough effect; inconclusive means small, poorly fitted or top-dose-only effect, or another doubt; inactive means no such curve, though single readings can be large; an effect the other way counts as inactive or inconclusive.

SMILES	SW480 rereplic	VP16 counter	RORg inh	IL-1B inflam inh	MCF10A rerep
Cc1ccc(-c2ccc(CN3C(C)C(=O)N(Cc4cn(Cc5ccco5)nn4)CCS3(=O)=O)cc2)cc1 (centres undefined)	x	x	x	-10	x
CCOc1ccc2nc(N(CCN(C)C)C(=O)/C=C/c3cccs3)sc2c1	0%	-15%	-3%	-71*	0%
COc1ccc(/C=C2/SC(=S)N(CCCC(=O)Nc3ccccc3C(=O)O)C2=O)cc1	-5%	3.5µM*	1.4µM*	20	13%
Cn1c(=Nc2ccc(N3CCOCC3)cc2)ccc2ccccc21	1%	1%	-3%	-5	-1%
O=C(NC(=S)Nc1ccc(S(=O)(=O)N2CCCC2)cc1)c1cccs1	25%	13µM*	4.5µM*	-19	-3%
CCc1nc2ccc(C(=O)NCCCN3CCCC3=O)cn2c1N(C)C(=O)Nc1ccccc1OC	x	x	x	16	x
CSCc1cc(N(C)c2ccccc2)nc(-c2ccccn2)n1	-1%	3.2µM*	0.56µM*	18	1%
O=S(=O)(c1cccs1)N1CCN(CCOc2ccc(Cl)cc2)CC1	-14%	x	x	-59*	10%
Cc1cc(C)c2cc(C(=O)N3CCN(c4ncccc4C(F)(F)F)CC3)[nH]c2c1	u	1%	30%	-20	17%
Fc1ccc(CN2CCN3CCCC3C2C2CCCCC2)cc1F (centres undefined)	u	0%	-13%	-29	21µM*
CCC(C)c1ccc(NC(=S)Nc2ccc(OC)c(OC)c2)cc1 (centres undefined)	-2%[9.22 µM]	3%	u	-13	u
COc1cc(NC(=S)Nc2ncccc2C)cc(OC)c1OC	-8%	-5%[10 µM]	13µM*	-12	u
CC(NC(=O)CSC1=NCCS1)c1ccccc1 (centres undefined)	-7%	-4%	5µM*	-55*	3%
COc1ccc(-c2cc(C(F)(F)F)nc(S(C)(=O)=O)n2)cc1	11%	8.9µM*	13µM*	-102*	u
COc1ccc(CC(=O)NCC2(N3CCCCC3)CCCCC2)cc1	23µM*	7%	0%	-28	u
OC(CNCc1ccc(F)cc1)(c1ccc(F)cc1)c1ccc(F)cc1	26%	-8%	6%	-55*	u
CCn1c(C)nnc1SCC(=O)Nc1cccc(Cl)c1	15µM*	-15%	1%	30	2%
Cc1cccc(NC(=O)CSCC(=O)Nc2ccccc2N2CCCCC2)c1	u	x	x	-13	131%
Cc1ccc(-c2cn(-c3ccccc3)c(=S)[nH]2)cc1C	5%	u	u	-22	9%
COc1cccc(NC(=O)c2ccnc(N3CCC(C(=O)NCc4cc(OC)ccc4OC)CC3)c2)c1	-12%	5%	26%	-2	16%
O=C(NCCN1C(=O)S/C(=C\c2ccccc2F)C1=O)C1=COCCO1	4.1µM*	x	x	2	2.6µM*
CCc1ccc(C2=C/C(=C/c3cccnc3)C(=O)O2)cc1	-19%	0%	u	1	-3%
Fc1ccc(-n2cc(-c3ccccc3)c3c(=S)nc[nH]c32)cc1	-1%	1µM*	1.3µM*	26	-1%
COc1cc2c(cc1NC(=O)COC(=O)[C@@H](NC(=O)c1ccccc1)C(C)C)oc1ccccc12	0%	u	8.9µM*	10	19%
CC(=O)c1cccc(CN2CCCC(C(=O)c3ccc4c(c3)OCO4)C2)c1 (centres undefined)	8%	2%	-2%	-18	2%
SMILES	SW480 rereplic	VP16 counter	RORg inh	IL-1B inflam inh	MCF10A rerep
CCN1CCN(c2ccc(NC(=O)c3cc4ccccc4cc3OC)cc2C)CC1	u	x	x	-51*	u
CN(C)C(CNC(=O)c1cccc(S(=O)(=O)NCc2ccccc2)c1)c1ccccc1 (centres undefined)	6.5µM*	x	x	-6	u
Cc1ccc(NC(=O)c2sc3nc(N4CCOCC4)c4c(c3c2N)CCCC4)cc1	x	x	x	-23	x
c1cc(CN2CCCCC2)cc(OCCCNc2nc3ccccc3s2)c1	u	-3%	-6%	-8	u
O=C(O)c1ccc(NS(=O)(=O)c2ccsc2C(=O)O)cc1	x	4%	-26%	x	x
CCCCCCCCCCCC[n+]1ccc2ccccc2c1	u	5µM*	u	x	55%
Cc1ccc(NC(=S)NNC(=O)Cn2nc([N+](=O)[O-])cc2C)cc1	-5%	-3%	35%	8	-5%
Cc1cccc(-n2cc(CN(C)Cc3nccn3C)c(-c3cccc(F)c3)n2)c1	18µM*	u	5.6µM*	-62*	u
Cc1ccc(NC(=O)c2ccc(-c3cc(Cl)ccc3Cl)o2)c(C)c1	x	x	x	-17	x
CCN(CC(=O)Nc1ccccc1C(F)(F)F)C(=O)c1cccc(N2C(=O)CCC2=O)c1	0%	x	x	10	0%
CC1(C(=O)NCC2CC2)Cc2c(-c3cccc(C(F)(F)F)c3)ccnc2O1 (centres undefined)	x	x	x	0	x
Cc1nc2ccccc2n1CC(=O)NN	-3%	-9%	-17%	14	-3%
Cc1cc(=O)n2c(C(=O)Nc3ccc(C(=O)OC(C)C)cc3)c(C(=O)Nc3ccccc3)sc2n1	-81%	-24%	-2%	21	16µM*
CCCn1c(-c2ccc(F)cc2)nc2c(NCCCN(C)C)nc(C)nc21	x	5%	-35%	x	x
CCCCNC(=O)C1c2ccccc2OCC(=O)N1C1CC1 (centres undefined)	x	x	x	30	x
CCC1C(c2ccccc2)=CCC(C(=O)O)C1C (centres undefined)	-2%	x	x	-7	24%
O/C(=C\c1ccc2ccccc2n1)c1ccc(O)cc1O	-2%	8.9µM*	2.8µM*	-1	0%
CCC(=O)N1CCC1(C)C(=O)NCc1ccc(SC)cc1 (centres undefined)	x	x	x	18	x
N/C(=N\OC(=O)c1cc([N+](=O)[O-])ccc1Cl)c1cccnc1	u	-3%	-5%	-101*	18µM*
CN1CCN(c2ncc3nc(-c4ccc(Cl)cc4)c(=O)n(C)c3n2)CC1	x	-3%	-14%	x	x
CCc1cccc(C)c1NC(=O)CN(C)Cc1ccc(Br)cc1	1%	-7%	-21%	-57*	-1%
O=C1N=c2ccccc2=C1c1sc(=S)n(Cc2ccccc2Cl)c1O	16µM*	-2%	7%	22	1%
CN(C)C(=O)CCc1ccc2c3c([nH]c2c1)[C@]1(CCC2CCCC2)[C@@H](C(=O)N2CCOCC2)C[C@H](CC(=O)NCC24CC5CC(CC(C5)C2)C4)C(=O)N1CC3	14%	x	x	-27	0%
